In PubChem BioAssay (NCI):
This is part of a sample that, as a whole, favours compounds with a hit. Of some 79,000 tested, about 15% had one in any assay. No stated cut-off is given here; in the data, active means growth inhibition above about 70%; inactive means the rest.

Columns and labels:
[1] = NCI Yeast Anticancer Drug Screen. Data for the rad50 strain (AID 155);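 further: 0% = growth of vehicle-only cultures of the same strain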; settings: S. cerevisiae rad50 strain growth inhibition; at 50.0 µM; stronger effect = higher value
Outline: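 DNA repair mutant yeast, compound exposure, growth read-out; inhibition is taken relative to vehicle.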

[2] = NCI Yeast Anticancer Drug Screen. Data for the mec2-1 strain (AID 157); settings: S. cerevisiae mec2-1 strain, at 50.0 µM, stronger effect = higher value
Outline: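 Growth inhibition is read against vehicle-treated controls after compound exposure of the mec2-1 yeast strain, which is defective in DNA damage repair or cell cycle control.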

[3] = NCI Yeast Anticancer Drug Screen. Data for the sgs1 mgt1 strain (AID 161);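 further: 0% = growth of cultures given vehicle only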; settings: S. cerevisiae sgs1 mgt1 strain, at 50.0 µM, stronger effect = higher value
Outline: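 Compounds are added to genetically altered yeast, and growth is compared with cultures given vehicle alone to give percent inhibition.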

[4] = NCI Yeast Anticancer Drug Screen. Data for the cln2 rad14 strain (AID 165);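 further: 0% = growth equal to vehicle treated cultures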; settings: S. cerevisiae cln2 rad14 strain, at 50.0 µM, stronger effect = higher value
Outline: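 Growth inhibition, relative to vehicle-treated controls, is the read-out. The test organism is a yeast strain with defined genetic alterations, cln2 rad14.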

[5] = NCI Yeast Anticancer Drug Screen. Data for the bub3 strain (AID 167); settings: S. cerevisiae bub3 mutant strain, at 50.0 µM, stronger effect = higher value
Outline: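 In this screen, a yeast mutant lacking normal mitotic checkpoint function is challenged with compound. Relative growth versus vehicle gives the inhibition value.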

[6] = NCI Yeast Anticancer Drug Screen. Data for the mlh1 rad18 strain (AID 175); settings: S. cerevisiae mlh1 rad18 strain growth inhibition; at 50.0 µM; stronger effect = higher value
Outline: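 Cells of a genetically altered yeast strain, deficient in DNA damage repair, were treated with compound. Their growth was then compared with that of vehicle-treated cultures to give inhibition.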

Measured: growth inhibition

O=NC1C(Cl)C2CC1C1C(Cl)C(Cl)CC21 (stereo not given)
inactive: [1] 35% | [2] 14.7% | [3] 52.9% | [4] 40.4% | [5] 27.4% | [6] 33.1%

CC(C)CNC(=O)O
inactive: [1] 5.15% | [2] -7.1% | [3] -7.5% | [4] -6.15% | [5] -10.8% | [6] -4.75%

NCCCCCOCCCCCN
inactive: [1] 3.4% | [2] -0.25% | [3] -7% | [4] -8.1% | [5] 3.8% | [6] -1.65%

COC(CCl)OC
inactive: [1] 3.75% | [2] -18.6% | [3] 15.8% | [4] 10.3% | [5] -9.7% | [6] 2.6%

COC(=O)c1cc2ccccc2n1C
inactive: [1] -25.7% | [2] -45.6% | [3] -30.9% | [4] 16.1% | [5] -6.95% | [6] -8.15%

COc1nc(OC)c2cnn(-c3ccc(Cl)cc3)c2n1
inactive: [1] -10.5% | [2] -4.6% | [3] -6.45% | [4] -3% | [5] 3.7% | [6] -7.35%

O=C(Nc1ccc2ccccc2c1)c1ccc(Cl)cc1Cl
inactive: [1] -12.1% | [2] 14.2% | [3] -0.7% | [4] -2.85% | [5] 2.45% | [6] -14.8%

CN(C)c1ccc(/C=C(\C#N)c2cccc(F)c2)cc1
inactive: [1] -4.85% | [2] 0.3% | [3] 1.5% | [4] -14.2% | [5] 3.4% | [6] -20.2%

C=CCN(CC=C)C(=S)NC(=O)c1ccccc1
inactive: [1] 17.8% | [2] 27.8% | [3] 53.2% | [4] 16.9% | [5] 28.3% | [6] 2.25%

C#[N+]CCOP(=O)(OCC1OC(n2cc(C)c(=O)[nH]c2=O)CC1N=[N+]=[N-])O[C@H]1CC[C@@]2(C)C(=CC[C@H]3[C@@H]4CC[C@H](C(C)/C=C/C(CC)C(C)C)[C@@]4(C)CC[C@@H]32)C1 (stereo not given in full)
inactive: [1] -32.3% | [2] -14.4% | [3] -23.1% | [4] -7.4% | [5] 7.5% | [6] -19.1%

O=c1oc2ccc3ccccc3c2cc1-c1c[nH]c2ccccc12
inactive: [1] 10.7% | [2] 10% | [3] 15.2% | [4] 11.6% | [5] 6.05% | [6] 7.05%

c1cc[n+](Cc2ccc3ccccc3n2)cc1
inactive: [1] -0.95% | [2] -5.5% | [3] -5.85% | [4] -27.4% | [5] -2.2% | [6] 28.9%

CC(=O)OCC1CCCCO1 (stereo not given)
inactive: [1] 2.6% | [2] -1.65% | [3] -6.1% | [4] -0.2% | [5] -0.2% | [6] -4.7%

COc1ccc(-c2c(C(C)=O)c(C)n(C3OC(CO)C(O)C(O)C3O)c(=S)c2C#N)cc1 (stereo not given)
inactive: [1] 15.9% | [2] 34.2% | [3] 31.8% | [4] 34% | [5] 26.2% | [6] 49%

CNc1ccc(C(=O)N(C(=O)NC2CCCCC2)C2CCCCC2)cc1
inactive: [1] -6.65% | [2] -5.6% | [3] 4.7% | [4] -6.85% | [5] -1.95% | [6] 5.15%

CC(C)=NOC(=O)Nc1cccc2c1OCO2
inactive: [1] -30.3% | [2] -19.4% | [3] -12% | [4] -14.8% | [5] -35.5% | [6] 4.25%

O=[N+]([O-])c1ccc(Cl)c(F)c1Cl
inactive: [1] -13% | [2] -17.1% | [3] -0.2% | [4] 5.15% | [5] -3.9% | [6] -12.2%

CN1CCN(C(=O)Nc2ccc(N=Nc3ccccc3)cc2)CC1
inactive: [1] -9.3% | [2] -17.2% | [3] 6.1% | [4] -29.5% | [5] 16.8% | [6] -6.25%

CCOC(=O)C(NC(=O)NC(C(=O)OCC)C(=O)OCC)C(=O)OCC
inactive: [1] -16.7% | [2] -20.6% | [3] -6.55% | [4] -4.05% | [5] -7.7% | [6] -17.6%

CC(C)CCCC(C)C1CCC2(C)C3CCC4C(C)(C)C(OCC(C)(C)C)CCC4(C)C3CCC12C (stereo not given)
inactive: [1] 34% | [2] -5.5% | [3] 4.7% | [4] 7.3% | [5] -0.15% | [6] -5.4%
